Source: PubChem BioAssay (Tox21)
Values without a mark were called inactive. Results filed as inconclusive are left out. A call without a number means that no potency is given here. Calls of active or inactive are those of the source. Calls come from the whole dose curve; as a rule, active = well fitted curve in the direction sought with a large enough effect in the repeat runs; inconclusive = weak or mixed curves; inactive = no such curve, though single readings can be large; an effect the other way counts as inactive or inconclusive.

How the values were obtained:
[1] = A CellTox Green Cytotoxicity Assay to monitor cytotoxicity in HEK293 cells - 24 hour (AID 1224875); note: series mostly up to about 77 µM; nearly all actives have a fitted effect of over 45% in size
In short: (§1)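 Tox21 screen in HEK293: membrane-impermeant cyanine dye fluoresces on binding dead-cell DNA; compound pinned 5 h post-seeding, plates held at 37 C, signal read repeatedly through 40 h.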

[2] = A CellTox Green Cytotoxicity Assay to monitor cytotoxicity in HepG2 cells - 16 hour (AID 1224876); note: nearly all actives have a fitted effect of over 45% in size
In short: (§2)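 Measurements at 0, 8, 16, 24, 32 and 40 h of treatment captured CellTox Green fluorescence in HepG2 cells that had been co-plated with reagent and preincubated 5 h at 37 C/5% CO2.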

[3] = A CellTox Green Cytotoxicity Assay to monitor cytotoxicity in HepG2 cells - 24 hour (AID 1224878); note: nearly all actives have a fitted effect of over 45% in size
In short: as §2

[4] = A CellTox Green Cytotoxicity Assay to monitor cytotoxicity in HepG2 cells - 40 hour (AID 1224879); note: nearly all actives have a fitted effect of over 40% in size; note: potency is the fitted concentration of half-maximal effect
In short: as §2

[5] = qHTS RealTime-Glo MT Cell Viability Assay in HEK293 cells - 0 hour (AID 1224880); note: top concentration of the series differs between compounds; nearly all actives have a fitted effect of over 45% in size
In short: (§3)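 HEK293 + NanoLuc + prosubstrate, 600 cells/well; 5 h, 37 C/5% CO2; compound 23 nL in DMSO by pintool; 37 C; luminescence read at 0, 8, 16, 24, 32 and 40 h time points.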

[6] = A CellTox Green Cytotoxicity Assay to monitor cytotoxicity in HepG2 cells - 0 hour (AID 1224882); note: nearly all actives have a fitted effect of over 35% in size
In short: as §2

[7] = A CellTox Green Cytotoxicity Assay to monitor cytotoxicity in HepG2 cells - 32 hour (AID 1224883); note: nearly all actives have a fitted effect of over 50% in size; note: potency is the fitted concentration of half-maximal effect
In short: as §2

[8] = A CellTox Green Cytotoxicity Assay to monitor cytotoxicity in HEK293 cells - 8 hour (AID 1224884); note: nearly all actives have a fitted effect of over 35% in size
In short: as §1

[9] = qHTS RealTime-Glo MT Cell Viability Assay in HepG2 cells - 16 hour (AID 1224885); note: nearly all actives have a fitted effect of over 50% in size
In short: (§4)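 qHTS, HepG2, 600 cells/well, RealTime-Glo (NanoLuc + prosubstrate) added with cells; 5 h preincubation; DMSO compound addition; 37 C; luminescence at 0/8/16/24/32/40 h.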

[10] = qHTS RealTime-Glo MT Cell Viability Assay in HEK293 cells - 8 hour (AID 1224887); note: top concentration of the series differs between compounds; nearly all actives have a fitted effect of over 50% in size
In short: as §3

[11] = qHTS RealTime-Glo MT Cell Viability Assay in HepG2 cells - 0 hour (AID 1224889); note: nearly all actives have a fitted effect of over 50% in size
In short: as §4

[12] = A CellTox Green Cytotoxicity Assay to monitor cytotoxicity in HepG2 cells - 8 hour (AID 1224890); note: nearly all actives have a fitted effect of over 45% in size
In short: as §2

[13] = qHTS assay to identify small molecule antagonists of the estrogen receptor alpha (ER-alpha) signaling pathway using the BG1 cell line in the presence of 0.1 nM 17-beta-estradiol - cell viability counter screen (AID 1259241); note: nearly all actives have a fitted effect of over 40% in size; note: potency is the fitted concentration of half-maximal effect
In short: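 Cells were plated and left 24 hr, compounds in DMSO were pinned in, 17beta-estradiol was added to 0.1 nM final, and after 22 hr CellTiter-Fluor reagent was added for 30 min before fluorescence was read.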

[14] = A CellTox Green Cytotoxicity Assay to monitor cytotoxicity in HEK293 cells - 16 hour (AID 1224888); note: nearly all actives have a fitted effect of over 35% in size
In short: as §1

[15] = qHTS RealTime-Glo MT Cell Viability Assay in HEK293 cells - 16 hour (AID 1224872)
In short: (§5)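 Assay medium contained NanoLuc luciferase plus cell-permeant prosubstrate, added with HEK293 cells at 600 cells/well. After 5 h at 37 C/5% CO2 compounds were added; plates stayed at 37 C for 40 h with serial luminescence reads.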

[16] = A CellTox Green Cytotoxicity Assay to monitor cytotoxicity in HEK293 cells - 32 hour (AID 1224881); note: nearly all actives have a fitted effect of over 40% in size
In short: as §1

[17] = qHTS RealTime-Glo MT Cell Viability Assay in HEK293 cells - 24 hour (AID 1224886)
In short: as §5

[18] = qHTS RealTime-Glo MT Cell Viability Assay in HepG2 cells - 8 hour (AID 1224873); note: nearly all actives have a fitted effect of over 55% in size
In short: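 Real-time viability: cells seeded at 600 per well together with NanoLuc and cell-permeant prosubstrate, compounds added after 5 h incubation. Luminescence tracked at 0, 8, 16, 24, 32 and 40 h of exposure.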

[19] = qHTS RealTime-Glo MT Cell Viability Assay in HepG2 cells - 32 hour (AID 1224877); note: nearly all actives have a fitted effect of over 55% in size
In short: as §4

Row | SMILES | Potency [1] | Potency [2] | Potency [3] | Potency [4] | Potency [5] | Potency [6] | Potency [7] | Potency [8] | Potency [9] | Potency [10] | Potency [11] | Potency [12] | Potency [13] | Potency [14] | Potency [15] | Potency [16] | Potency [17] | Potency [18] | Potency [19]
1 | S=C([S-])NCCNC(=S)[S-].S=C([S-])NCCNC(=S)[S-].[Mn+2].[Zn+2] | inactive | inactive | inactive | inactive | inactive | inactive | inactive | inactive | inactive | inactive | inactive | inactive | inactive | – | – | – | – | – | –
2 | C/C=C/C=C/COC(=O)C(C)C | inactive | inactive | – | 43.6 µM (active) | inactive | inactive | 38.9 µM (active) | inactive | inactive | – | inactive | inactive | – | inactive | – | – | – | – | –
3 | O=C(Nc1ccc2c(O)c(N=Nc3ccc(N=Nc4ccc(S(=O)(=O)O)cc4)cc3)c(S(=O)(=O)O)cc2c1)c1ccccc1 | – | inactive | inactive | inactive | – | inactive | inactive | inactive | – | inactive | – | inactive | 12.2 µM (active) | inactive | inactive | inactive | inactive | – | –
4 | COc1cc(/C=C/c2ccccc2)oc(=O)c1 | inactive | inactive | inactive | inactive | inactive | inactive | inactive | inactive | inactive | inactive | inactive | inactive | inactive | inactive | – | – | – | inactive | inactive
5 | OC12N=C(c3ccccc3)SC1Cc1cc(Cl)ccc12 (centres undefined) | inactive | inactive | – | – | – | inactive | – | inactive | inactive | inactive | inactive | inactive | inactive | inactive | – | – | – | inactive | –
6 | CCCCCC(C)OC(=O)COc1ccc(Cl)c2cccnc12 (centres undefined) | – | inactive | – | – | inactive | inactive | – | inactive | – | – | inactive | inactive | inactive | inactive | – | – | – | inactive | inactive
7 | C=CC(=O)OCCOC(=O)C=C | inactive | inactive | inactive | inactive | inactive | inactive | inactive | inactive | inactive | inactive | – | inactive | inactive | inactive | – | – | – | inactive | inactive
